# From PubChem BioAssay (Tox21)
# “And” between values parts separate entries of the source, which are not always exact repeats. Equal entries are not always repeated. Records with an inconclusive call do not appear. A call without a number means that no potency is given here. Where a structure was tested more than once in an assay, its records may differ in their call. The source made the active and inactive calls. Calls follow the shape of the dose curve; as a rule, active = well fitted activation curve with a large enough effect in the repeat runs; inconclusive = weak or mixed curves; inactive = flat fitted curve, though single readings scatter.
# Experiment: A CellTox Green Cytotoxicity Assay to monitor cytotoxicity in HEK293 cells - 40 hour (AID 1224871); also: nearly all actives have a fitted effect of over 45% in size
# Conditions: CellTox Green fluorescence; series mostly up to 76.8 µM
# Text: National Center for Advancing Translational Sciences [NCATS]
# NIH Chemical Genomics Center [NCGC]
# U.S. Environmental Protection Agency [EPA]
# National Institutes of Environmental Health Sciences [NIEHS]
# National Toxicology Program [NTP]
# Cell-based models are critical for drug discovery. Determining the natural cytotoxic effects resulting from test compounds is an essential research activity. A CellTox Green Cytotoxicity Assay to monitor cytotoxicity in real time of continues cell culture during 40 hours of the compound treatment was used to screen Tox21 10K library compounds in Hek293 cells. CellTox Green Cytotoxicity Assay is a nonlytic, homogeneous, biofluorescent method to measure cytotoxicity in cell culture after experimental manipulation. The assay system uses a proprietary asymmetric cyanine dye that is excluded from viable cells but preferentially stains the dead cell's DNA. […] Viable cells produce no appreciable increases in fluorescence. Therefore, the fluorescence signal produced by the binding interaction with dead cell DNA is proportional to cytotoxicity.
# The mixture of Hek293 cell suspension and reagents were dispensed at 600cells/6 ul/well in 1536-well tissue culture treated black solid bottom plates using a Multidrop dispenser. After the assay plates were incubated at a 37 C/5% CO2 incubator for 5 hours, 23 nL of compounds dissolved in DMSO, positive and negative controls was transferred to the assay plate by a pintool work station. The plates were incubated at 37 C for 40 hours. The fluorescence intensity were measured at 0h, 8h, 16h, 24h, 32h and 40h time points using ViewLux plate reader during compound treatment.
# Potency is read from the fitted curve at half-maximal effect.
row,Compound,Potency
1,COc1cc(N)c(Cl)cc1C(=O)NC1CN2CCC1CC2 (stereo not given),inactive
2,Cc1c(Cl)c(=O)oc2cc(OP(=O)(OCCCl)OCCCl)ccc12,inactive
3,O=c1oc2ccccc2c(O)c1Cc1c(O)c2ccccc2oc1=O,inactive
4,C=CC(=O)OCC(COC(=O)C=C)(COC(=O)C=C)COC(=O)C=C,19.5 µM (active)
5,CC(C)[C@H](C(=O)O[C@H](C#N)c1cccc(Oc2ccccc2)c1)c1ccc(Cl)cc1,inactive
6,BrCC(Br)c1ccccc1 (stereo not given),inactive
7,CCOCn1c(-c2ccc(Cl)cc2)c(C#N)c(Br)c1C(F)(F)F,24.5 µM (active)
8,CC(C)(C)OO,inactive
9,CCS(=O)(=O)c1cccnc1S(=O)(=O)NC(=O)Nc1nc(OC)cc(OC)n1,inactive
10,C[C@@H]1O[C@@H](O[C@@H]2C=C3CC[C@@H]4[C@H](CC[C@]5(C)[C@@H](c6ccc(=O)oc6)CC[C@]45O)[C@@]3(C)CC2)[C@H](O)[C@H](O)[C@H]1O,inactive
11,C[C@H]1O[C@@H](O[C@H]2[C@@H](O)C[C@H](O[C@H]3[C@@H](O)C[C@H](O[C@H]4CC[C@@]5(C)[C@H](CC[C@@H]6[C@@H]5CC[C@]5(C)[C@@H](C7=CC(=O)OC7)CC[C@]65O)C4)O[C@@H]3C)O[C@@H]2C)C[C@H](O)[C@@H]1O,inactive
12,C[C@H]1CC[C@@H]2[C@@H](C)[C@H]3[C@H](C[C@H]4[C@@H]5CC=C6CC(O[C@@H]7O[C@H](CO)[C@H](O)[C@H](O[C@@H]8O[C@H](CO)[C@@H](O)[C@H](O)[C@H]8O)[C@H]7O[C@H]7O[C@@H](C)[C@H](O)[C@@H](O)[C@H]7O)CC[C@]6(C)[C@H]5CC[C@]34C)N2C1 (stereo not given in full),7.14 µM (active)
13,CCOP(=S)(OCC)SCCS(=O)(=O)CC,inactive
14,c1ccc(OCC2CO2)cc1 (stereo not given),inactive
15,CC(C)[C@H](C(=O)OC(C#N)c1cccc(Oc2ccccc2)c1)c1ccc(OC(F)F)cc1 (stereo not given in full),inactive
16,O=C(Nc1ccc2[nH]ccc2c1)c1cc2cc(F)ccc2n1Cc1cccc(F)c1,inactive
17,CC(C)CC(C)Nc1ccc(Nc2ccccc2)cc1 (stereo not given),48.2 µM (active)
18,N#CSCSC#N,19.3 µM (active)
19,COc1ccc(N)cc1N,inactive
20,COP(=S)(OC)Oc1cc(Cl)c(Br)cc1Cl,inactive

row,Compound,Potency
1,CC(=[OH+])/C=C(/C)[O-].CC(=[OH+])/C=C(\C)[O-].CC(=[OH+])/C=C(\C)[O-].[Al],inactive
2,CCCCCCCCCCBr,inactive
3,CC(C)OC(=S)S,inactive
4,c1ccc(Nc2ccc3ccccc3c2)cc1,inactive
5,CC(C)C(=O)Cl,inactive
6,N#CCCSCCC#N,inactive
7,N#Cc1ccccc1Cl,inactive
8,CN(C)C(=S)S,9.97 µM (active) and 1.54 µM (active) and 6.92 µM (active)
9,CC1(C)C(/C=C(\Cl)C(F)(F)F)C1C(=O)OC(C#N)c1cccc(Oc2ccccc2)c1 (stereo not given),inactive
10,Cc1ccc(OP(=O)(Oc2ccccc2)Oc2ccccc2)cc1,inactive
11,[CH3][Hg][Cl],6.9 µM (active)
12,N#Cc1c(-c2ccc(Cl)cc2)[nH]c(C(F)(F)F)c1Br,49 µM (active)
13,Nc1ccc(Cc2ccc(N)c(Cl)c2)cc1Cl,inactive
14,C=COCCCl,inactive
15,CCCCCCCCCCCCCN1CC(C)OC(C)C1 (stereo not given),inactive
16,CN(C)C(=S)[S-].CN(C)C(=S)[S-].[Cu+2],2.38 µM (active)
17,Clc1ccc(C(c2ccc(Cl)cc2)C(Cl)(Cl)Cl)cc1,55.3 µM (active) and inactive
18,O=C(O)C1C2CCC(O2)C1C(=O)O (stereo not given),inactive
19,CCCCCCCCCCCCCCC(Br)C(=O)O (stereo not given),inactive
20,CCOC(=O)OC1=C(c2cc(C)ccc2C)C(=O)NC12CCC(OC)CC2 (stereo not given),inactive
